FBPA coupling cs = coupling enzyme interference in Giardia aldolase counter-screen; coupling enzyme system counterscreen, AmpLite Red fluorescence; activity change, negative = inhibition, % at 58.2 µM, hits read low; actives 0.67% (n = 290,000); AID 2472; in the data active = activity change below about -30%; also: % is scaled to controls: 0 for no effect and ±100 for the full control effect
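Counterscreen lacking aldolase: glyceraldehyde-3-phosphate coupling-enzyme reagent preincubated 10 min at RT with compound (at 57.5 uM final), then substrate/coupling system with AmpLite Red added; fluorescence read at 525/598 nm after 20 min RT.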
TSHR antag = human thyrotropin receptor antagonism; actives 0.2% (n = 330,000); activity change, negative = inhibition, % at 11.5 µM; P16473; TSHR-expressing cells, TSH-stimulated cAMP HTRF, 2 h; stronger effect = lower value;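 active = activity change below a set negative limit, meaning inhibition stronger than a set level, cut at about -70% in these data; inconclusive = activity change between two set negative limits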; also: % is scaled to controls: 0 for no effect and ±100 for the full control effect
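Cell-based HTRF cAMP assay; TSHR cells + compound, TSH EC80 (4nM final), 2 h, 37 deg C. Lysis with anti-cAMP cryptate and cAMP-d2, 30 min RT, read 665/620 nm.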
TCR activator = T cell receptor activation. AID 504894. 330,000 tested, under 10 active. Potency, µM (doses to about 9.22 µM), inactives show at the highest dose activation of IL-2 secretion, usual class: activators. primary human leukocytes, anti-CD3, IL-2 HTRF, 48 h; also: % of control where 0% means no effect
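Primary human leukocytes incubated 48 hr with anti-CD3 beads plus compound, without co-stimulation. Secreted IL-2 measured by HTRF (europium cryptate/d2 anti-IL-2 pair, 320 nm excitation, 665 nm emission).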
TR SRC2 fluor cs = counter-screen for TRb-SRC2 inhibitors: fluorescence interference | Potency, µM (top dose mostly 106 µM), inactives show at the top dose fluorescence change, negative = quenching | actives 0.29% (n = 280,000) | TRb/SRC2 Texas Red total fluorescence interference; active = well fitted curve in either direction with a large enough effect; inconclusive = small, poorly fitted or top-dose-only effect; also: potency is read from the fitted curve at half-maximal effect; % is scaled to controls: 0 for no effect and ±100 for the full control effect
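Human TRb ligand-binding domain at 0.6 uM with 20 nM Texas Red SRC2 peptide in Tris buffer containing 1 uM T3 and 5% DMSO, incubated with compound 5 h at ambient temperature. Total fluorescence (555/632 nm) calculated as parallel + 2 × perpendicular.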
TRb-SRC2 inh = disrupts binding of human TR beta to SRC2; actives 0.065% (n = 280,000); P10828; AID 1469; Potency, µM (titrated, usually from 106 µM), without a hit: top-dose activity change, negative = inhibition, most hits filed as inhibitors; TRbeta-SRC2 peptide binding, fluorescence polarization; receptor liganded with 1 µM T3;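 also: potency is read from the fitted curve at half-maximal effect; plate controls were bound peptide for no effect and peptide without receptor for full effect; nearly all actives have a fitted effect of over 50% in size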
Target sequence (P10828 whole entry, looked up): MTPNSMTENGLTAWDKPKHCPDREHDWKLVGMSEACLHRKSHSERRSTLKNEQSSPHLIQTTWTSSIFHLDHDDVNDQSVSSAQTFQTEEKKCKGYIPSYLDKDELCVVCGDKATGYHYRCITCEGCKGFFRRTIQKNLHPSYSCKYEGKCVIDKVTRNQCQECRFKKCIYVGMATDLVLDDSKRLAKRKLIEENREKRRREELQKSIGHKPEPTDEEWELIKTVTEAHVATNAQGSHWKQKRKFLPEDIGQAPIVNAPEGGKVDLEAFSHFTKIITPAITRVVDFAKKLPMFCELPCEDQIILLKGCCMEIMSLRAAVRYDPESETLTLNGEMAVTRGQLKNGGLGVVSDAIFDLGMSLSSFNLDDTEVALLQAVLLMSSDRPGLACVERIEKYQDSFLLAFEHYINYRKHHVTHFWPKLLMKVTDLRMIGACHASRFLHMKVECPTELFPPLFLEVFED
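Each compound concentration gave % activity, normalized to unbound and bound Texas Red SRC2 controls, from polarization read after 5 hr ambient incubation with T3-loaded human TRb LBD.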
NPSR antag = neuropeptide S receptor (human) antagonism, cAMP. Q6W5P4. AID 1461. actives 1% (n = 220,000). Potency, µM (highest dose often 38.3 µM), for inactives: at the top dose activity change, negative = inhibition, most hits filed as inhibitors. CHO-NPSR cells, cAMP TR-FRET, antagonist mode; also: potency is read from the fitted curve at half-maximal effect; % is scaled to controls: 0 for no effect and ±100 for the full control effect; nearly all actives have a fitted effect of over 50% in size
The depositor's hits bear a star; [ ] = remark or other dose. A selection: hits, their analogues and other compounds. The true share with any hit is near 1%. Unless noted, calls follow the shape of the dose curve; as a rule, active = well fitted curve in the direction sought with a large enough effect; inconclusive = small, poorly fitted or top-dose-only effect, or another doubt; inactive = no such curve, though single readings can be large; an effect the other way counts as inactive or inconclusive.

Screening COc1c(C)cc(S(=O)(=O)Nc2cccc(-c3ccc(N4CCOCC4)nn3)c2)c(C)c1C returned TR SRC2 fluor cs -2.3% and TRb-SRC2 inh 3.5%.
C=CCn1c(O)c(CN2CCCCC2)c(C)c(C#N)c1=O was read as FBPA coupling cs -32.6*, TSHR antag -6.0, TCR activator -1.0%, TR SRC2 fluor cs 10.3%, TRb-SRC2 inh -19.7% and NPSR antag 5.6%.
O=[N+]([O-])c1ccc(NC(=S)NCCc2ccc(Cl)cc2)cc1 was read as FBPA coupling cs -6.4, TSHR antag -74.8*, TCR activator -4.4%, TR SRC2 fluor cs -2.6%, TRb-SRC2 inh -5.5% and NPSR antag inconclusive.
For COc1ccc(C2C(=O)N(C3CCCCCC3)CC(=O)N2Cc2ccc(C)cc2)cc1 (configuration not stated) the results were TR SRC2 fluor cs -1.6% and TRb-SRC2 inh 1.9%.
`CCOCCc1nn2c(=O)cc(COC(=O)c3ccccc3NC(=O)C3CCCCC3)nc2s1` gave TR SRC2 fluor cs -0.9% and TRb-SRC2 inh 2.3%.
Screening Cc1cccc(Cn2c(CNS(=O)(=O)c3ccc(C(C)C)cc3)nc3cccnc32)c1 returned TR SRC2 fluor cs -0.6% and TRb-SRC2 inh -4.1%.
For CN(C)c1cccc2c1c(NC(=O)c1ccc(F)cc1)nn2C the results were FBPA coupling cs -27.7, TSHR antag -6.0, TCR activator 2.4%, TR SRC2 fluor cs 0.4%, TRb-SRC2 inh -10.5% and NPSR antag -10.5%[7.67 µM].
CCCCOCCOCCOC(=O)CCCCC(=O)OCCOCCOCCCC was read as TR SRC2 fluor cs -6.5%[201 µM] and TRb-SRC2 inh -3.4%[201 µM].
For Cc1ccc(S(=O)(=O)N2CCCC(C(=O)NC3CCCC3)C2)cc1Cl (configuration not stated) the results were FBPA coupling cs 0.4, TSHR antag -84.4* and TCR activator -6.3%.
`Cc1cccc(NC(=O)N2CCC(CN3CCCCCC3)CC2)c1C` gave TR SRC2 fluor cs -16.6% and TRb-SRC2 inh 1.8%.
Screening CCOc1cc(N2CCOCC2)c(OCC)cc1NC(C)C(=O)N1CCC(C)CC1 (configuration not stated) returned FBPA coupling cs -46.6*, TSHR antag -5.4, TCR activator 1.9%[46.1 µM], TR SRC2 fluor cs 4.8%, TRb-SRC2 inh -5.6% and NPSR antag -1.7%[46.1 µM].
`O=C(CSc1nc2c([nH]c3ccccc32)c(=O)n1-c1ccc(F)cc1)N1CCCCCC1` gave TR SRC2 fluor cs 3.8% and TRb-SRC2 inh 3.9%.
Screening COc1ccc(CNC(=O)CCCn2c(=O)c3cccn3c3ccc(F)cc32)cc1OC returned TR SRC2 fluor cs 4.7% and TRb-SRC2 inh 1.5%.
CCCN(Cc1ccc(N(C)C)cc1)CC1CC1 was read as FBPA coupling cs -49.7*, TSHR antag 4.6, TR SRC2 fluor cs 0.1%, TRb-SRC2 inh -8.3% and NPSR antag -12.1%[46.1 µM].
`CCS(=O)(=O)c1ncc(Cl)c(C(=O)Nc2ccccc2OC)n1` gave FBPA coupling cs -3.5, TSHR antag -14.4 and TCR activator -3.4%.
For C=CC(C)=C[C@@]1(C)SC(=O)C(C)=C1O the results were TSHR antag -19.8.
For CCOC(=O)c1ccccc1C the results were TR SRC2 fluor cs -3.6%[201 µM] and TRb-SRC2 inh 7.1%[201 µM].
`COc1cc(C(=O)OCc2cc(=O)n3ccsc3n2)cc(OC)c1OC` gave TR SRC2 fluor cs 1.5% and TRb-SRC2 inh 0.8%.
`CN1CC(=O)N(CC(=O)Nc2ccc(Cl)c(C(F)(F)F)c2)c2ccccc2C1=O` gave TR SRC2 fluor cs -0.9% and TRb-SRC2 inh 5.2%.
CCCCCn1c(N)c(C#N)c2nc3ccccc3nc21 was read as FBPA coupling cs -3.5, TSHR antag -23.8, TCR activator -2.5%, TR SRC2 fluor cs -4.3%, TRb-SRC2 inh -8.5% and NPSR antag -8.2%[46.1 µM].
For CSCSC1=C(C#N)C(c2ccccc2Cl)C(C(C)=O)=C(C)N1 (configuration not stated) the results were FBPA coupling cs 0.4, TSHR antag -79.8*, TCR activator 0.7%, TR SRC2 fluor cs 2.7%, TRb-SRC2 inh -2.2% and NPSR antag -12.8%[46.1 µM].
`Cc1csc(N/N=C/c2ccc(O)c([N+](=O)[O-])c2)n1` gave FBPA coupling cs -3.6, TSHR antag -13.5, TCR activator 0.8%, TR SRC2 fluor cs -26.1%, TRb-SRC2 inh -3.3% and NPSR antag 10µM*.
`COc1cc(NC(C)CCCN)c2ncccc2c1Oc1ccccc1` (configuration not stated) gave FBPA coupling cs -30.4*, TSHR antag 9.9, TCR activator -7.0%[46.1 µM], TR SRC2 fluor cs 2.4%, TRb-SRC2 inh -13.9% and NPSR antag 8.8%.
`CCc1ccccc1NC(=O)CN1C(=O)c2cccnc2Oc2ccc(Cl)cc21` gave TR SRC2 fluor cs 14.1µM*[quencher] and TRb-SRC2 inh -5.6%.
Screening CCCCOc1ccc(C(=O)CCN2CCOCC2)cc1 returned FBPA coupling cs 4.9, TSHR antag -11.0, TCR activator -29.6%, TR SRC2 fluor cs -4.2%, TRb-SRC2 inh 5.62µM* and NPSR antag 7.6%.
For CCOc1ccccc1NC(=O)Nc1cc(C(=O)NCc2ccc(C)cc2)ccc1N1CCCC1 the results were TR SRC2 fluor cs -1.8% and TRb-SRC2 inh 1.2%.
Screening CN(c1ccccc1)S(=O)(=O)c1ccc(NC(=O)c2nc(S(C)(=O)=O)ncc2Cl)cc1 returned TSHR antag -94.9*, TCR activator 7.0%, TR SRC2 fluor cs -24.3% and TRb-SRC2 inh -5.3%.
`CCOc1ccc(NCc2cccn2-c2nnc(N3CCC(C(=O)NCCc4ccc(OC)c(OC)c4)CC3)s2)cc1` gave TR SRC2 fluor cs 35.5µM*[quencher] and TRb-SRC2 inh -8.1%.
`Cc1ccc(C2CC(c3cccs3)=NN2C(=O)c2ccc(Br)o2)cc1` (configuration not stated) gave FBPA coupling cs 1.7, TSHR antag 20.6, TCR activator 4.7%, TR SRC2 fluor cs 1.6%, TRb-SRC2 inh -24.6% and NPSR antag 10µM*.
c1ccc2c(c1)nc(N1CCOCC1)c1c3ccccc3[nH]c21 was read as FBPA coupling cs -44.6*, TSHR antag 16.5, TCR activator 4.3%, TR SRC2 fluor cs -2.9%, TRb-SRC2 inh 3.2% and NPSR antag inconclusive.

Screening results from PubChem BioAssay.
